The values below come from PubChem BioAssay AID504847 (National Center for Advancing Translational Sciences (NCATS), 2011).

Where “and” joins values, the source holds several entries; their conditions need not be identical. Equal values may be shown once. The whole screen tested about 400,000 compounds, of which about 3,700 (0.93%) were called active. Not shown: some 3% with an inconclusive outcome. The call rests on the fitted dose curve; in most records, active means well fitted inhibition curve with a large enough effect; inconclusive means small, poorly fitted or top-dose-only effect, or another doubt; inactive means no such curve, though single readings can be large or run the other way. The sample as a whole holds a higher share of actives than the screen did. Where a SMILES comes first, the peptide text is derived from it. Side-chain parts run from the residue outwards. [ ]: non-standard residue; d: D form. The star is where a group is joined. X1 = CCC(C)C(N)C1=NC(C(=O)*)CS1; Orn = NCCC[CH](N)C(=O)O
On the % scale 0 is the no-effect control and ±100 the full control effect; potency means the concentration at half of the fitted maximal effect.

Vitamin D3 receptor (Homo sapiens), sequence (P11473 whole entry, looked up): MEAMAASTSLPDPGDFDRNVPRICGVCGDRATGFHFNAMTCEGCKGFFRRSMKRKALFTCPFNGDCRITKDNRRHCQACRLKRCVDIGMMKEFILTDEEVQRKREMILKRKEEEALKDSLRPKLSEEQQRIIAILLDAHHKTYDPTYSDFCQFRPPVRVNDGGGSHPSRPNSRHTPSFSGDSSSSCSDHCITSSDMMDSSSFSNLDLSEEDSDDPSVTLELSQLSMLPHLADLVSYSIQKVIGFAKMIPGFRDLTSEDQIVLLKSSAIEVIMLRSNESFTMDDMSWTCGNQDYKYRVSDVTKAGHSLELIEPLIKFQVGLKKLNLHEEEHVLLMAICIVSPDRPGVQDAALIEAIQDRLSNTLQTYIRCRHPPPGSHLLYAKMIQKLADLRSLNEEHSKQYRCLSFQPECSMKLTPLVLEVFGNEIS

In this assay the target is Vitamin D3 receptor (Homo sapiens) (UniProt P11473). The assay is described as follows: Inhibitors of the vitamin D receptor (VDR): qHTS. Particulars: VDR-SRC2-3 peptide fluorescence polarization, 2 h; max response, negative = inhibition: active compounds read low. Put shortly:
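VDR–SRC2-3 interaction, FP format. Cmpds 23 nl via pintool, brief spin, 2 h ambient incubation.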
For orientation: In qHTS, concentration-response curves come from the screen itself.
In the case of `CN1CCN2c3ccccc3Cc3ccccc3[C@@H]2C1`, the max response, negative = inhibition was -7.22% (inactive).
For the compound `O=C(Nc1ccccc1-c1ccccc1)c1cccs1`, the Potency is 70.8 µM (active).
As for `O=C1/C(=C\c2ccc(O)cc2)CCC1CNc1ccc(Cl)cc1` (configuration not stated), the Potency is 79.4 µM (active).
Consider `CC1=Nc2cc(C(=O)N3CCC(C)CC3)ccc2Sc2ccc(Cl)cc21`, for which the max response, negative = inhibition is -2.31% (inactive).
Take `CCOC(=O)Cc1csc(SCC(=O)Nc2ccc(C)cc2F)n1`: the max response, negative = inhibition is -24.6% (inactive).
Turning to `COc1ccc(OCc2n[nH]c(=S)n2N)cc1`, the Potency was 35.5 µM (active).
For `COc1ccccc1NC(=O)[C@H](COCc1ccccc1)NC(=O)OC(C)(C)C`, the max response, negative = inhibition is 6.86% (inactive).
Regarding `Cc1ccc(C(NC(=O)N2CCCC2)C(Cl)(Cl)Cl)cc1F` (configuration not stated), the max response, negative = inhibition is 6.9% (inactive).
For `CC/C(O)=N\S(=O)(=O)c1ccc(N=NN(C)C)cc1`, the max response, negative = inhibition is 15.8% (inactive).
As to `COc1ccnc2c1c(=O)n(Cc1cccc(F)c1)c(=O)n2C`, the max response, negative = inhibition was 0.374% (inactive).
In the case of `CC1CCN(C(=S)c2ccc(-c3ccc(Cl)cc3Cl)o2)CC1`, the Potency is 79.4 µM (active).
`CC(=O)c1ccccc1NC(=O)C1CC(=O)N(c2ccc3c(c2)OCCO3)C1` (configuration not stated): the max response, negative = inhibition was 0.279% (inactive).
On to `NC(=O)C1(C(N)=O)OC1c1ccc(Cl)cc1Cl` (configuration not stated), for which the Potency is 14.1 µM (active).
As for `C=CCOC(=O)C(=C)C`, the max response, negative = inhibition is 10.1% (inactive).
With `CCS(=O)(=O)c1cc([N+](=O)[O-])c(Sc2ccccc2N)s1`, the Potency is 28.2 µM (active).
Turning to `CNS(=O)(=O)c1cccc(C(=O)NCC2CCCCC2)c1`, the max response, negative = inhibition is 12.7% (inactive).
On to `O=C(Nc1ccc(Oc2ccccc2)cc1)C1CCN(S(=O)(=O)c2ccc(Cl)cc2)CC1`, for which the max response, negative = inhibition is -4.34% (inactive).
Regarding `COc1ccccc1CNC(=O)c1ccc(NC(=O)N2CC(C)Sc3ccccc32)cc1` (configuration not stated), the max response, negative = inhibition was -3.93% (inactive).
`Cc1cccc(Oc2c([N+](=O)[O-])c(=O)n(C)c3ccccc23)c1`: the Potency was 39.8 µM (active).
As for `COC(=O)c1cccc(-n2[nH]nnc2=S)c1`, the Potency was 79.4 µM (active).
`COc1ccc(CCC(=O)c2c(O)cc(OC3OC(CO)C(O)C(O)C3O[C@@H]3OC(C)C(O)C(O)C3O)cc2O)cc1O` (some centres not stated): the max response, negative = inhibition is -4.57% (inactive).
`O=C(NCc1ccccc1)c1cc(-c2cccc(Cl)c2)on1`: the max response, negative = inhibition was -16.6% (inactive).
On to `COCCn1c(CCC(=O)Nc2cc(C)ccc2C)nc2cccnc21`, for which the max response, negative = inhibition is 7.95% (inactive).
As to `COC(=O)c1sc(=S)n(-c2ccccc2)c1N`, the Potency was 79.4 µM (active).
On to `Cc1nn2c(=O)cc(COC(=O)c3cccc(NC(=O)COc4ccccc4Cl)c3)nc2s1`, for which the max response, negative = inhibition was 9.23% (inactive).
Still for that read-out and setting: then `CCN(CC)CCNC(=O)Cn1ncc2c3ccccc3n(Cc3ccccc3C)c2c1=O`, with 13.4% (inactive).
For the compound `COc1cccc(Cn2c(=O)c(-c3ccccc3)nc3cnc(OC)nc32)c1`, the max response, negative = inhibition was -7.36% (inactive).
With `CC(C)Cn1c(=O)c2ccccc2n2c(-c3cccc(Cl)c3)nnc12`, the max response, negative = inhibition is 21.6% (inactive).
Turning to `Nc1ccccc1SC(C[N+](=O)[O-])c1ccccc1` (configuration not stated), the Potency is 3.55 µM (active).
As for `NS(=O)(=O)c1ccc(NC(=O)CSc2nnc3c(n2)[nH]c2ccccc23)cc1`, the max response, negative = inhibition is 5.25% (inactive).
As to `COc1ccc(CC(=O)NCCc2sc3nc(-c4ccc(OC)cc4)nn3c2C)cc1`, the max response, negative = inhibition is 5.32% (inactive).
For `Cc1ccn2c(Nc3ccc4c(c3)OCCO4)c(-c3ccc(C)s3)nc2c1`, the max response, negative = inhibition is -0.614% (inactive).
With `CCCn1c2ccccc2c2cnn(CC(=O)NCCCOC(C)C)c(=O)c21`, the max response, negative = inhibition was 4.17% (inactive).
For the compound `CCOC(=O)c1c(NC(=O)c2ccc(S(=O)(=O)N(CC)CC)cc2)sc2c1CCCCC2`, the max response, negative = inhibition is -15.3% (inactive).
For the compound `O=C(NCCCO)C(=O)Nc1c2c(nn1-c1ccccc1)CSC2`, the max response, negative = inhibition was 5.32% (inactive).
As for `CCCCc1ccc(NC(=O)CN2C(=O)NC(Cc3ccccc3)C2=O)cc1` (configuration not stated), the max response, negative = inhibition is 3.7% (inactive).
For the compound `Cc1ccc(S(=O)(=O)c2nc(-c3cccs3)oc2NCc2cccnc2)cc1`, the max response, negative = inhibition is -8.24% (inactive).
As to `COc1ccc(C(=O)c2oc3ccc(Br)cc3c2NC(C)=O)cc1`, the max response, negative = inhibition was -3.63% (inactive).
On to `CCOc1ccc(N(CC)C(=O)c2cc3c(=O)oc4ccccc4c3s2)cc1`, for which the max response, negative = inhibition was -18% (inactive).
As for `CC(NC(=O)c1cc2c(=O)n3ccccc3nc2n(C(C)C)c1=N)c1ccccc1` (configuration not stated), the max response, negative = inhibition is -2.71% (inactive).
As for `Nc1ccc2[nH]c(=S)sc2c1`, the Potency was 28.2 µM (active).
With `Cc1[nH][nH]c(=O)c1C(c1ccc(-c2ccc(Cl)cc2)o1)c1c(C)[nH][nH]c1=O`, the Potency is 79.4 µM (active).
Consider `CN(C)c1ccc(N/C=C/C(=O)C(F)(F)F)cc1`, for which the Potency was 25.1 µM (active).
As to `O=C(O)CCCN1C(=O)c2ccccc2Sc2ncccc21`, the max response, negative = inhibition is 23.5% (inactive).
For the compound `COc1cc(OC)cc(C(=O)NCCc2csc3nc(-c4ccccc4F)nn23)c1`, the max response, negative = inhibition was 1.56% (inactive).
With `O=C(c1cccc(Cl)c1)N1CCN(CCc2ccncc2)CC1`, the max response, negative = inhibition is 9.31% (inactive).
Still for that read-out and setting: then `Cc1ccc(Cl)cc1-n1ncc2c(N3CCC(C(N)=O)CC3)ncnc21`, with -9.07% (inactive); and `CCC(Sc1nnc(-c2ccc(OC)cc2)c(-c2ccc(OC)cc2)n1)C(=O)NC1CCCCC1` (configuration not stated), with 11.6% (inactive).
For the compound `C#CCOc1ccc(C2CC(=O)Nc3c2c(C)nn3-c2nc(C)cc(C)n2)cc1` (configuration not stated), the max response, negative = inhibition is 10.7% (inactive).
Still for that read-out and setting: then `COc1ccc(CNC(=O)COCc2cc(-c3cccs3)on2)cc1OC`, with 16.9% (inactive); and `Cc1ccccc1CCNC(=O)C1CCN(c2nc3ccccc3nc2C(F)(F)F)CC1`, with 5.88% (inactive).
With `CCC(C)C(N)C1=NC(C(=O)NC(CC(C)C)C(=O)NC(CCC(=O)O)C(=O)NC(C(=O)NCCCCC2NC(=O)C(CC(N)=O)NC(=O)C(CC(=O)O)NC(=O)C(Cc3cnc[nH]3)NC(=O)C(Cc3ccccc3)NC(=O)C(C(C)CC)NC(=O)C(CCCN)NC2=O)C(C)CC)CS1` (stereo not drawn) (cyclo(DNK([Ile-Glu-Leu-X1])[Orn]IFH); configuration not given here), the max response, negative = inhibition was -26.4% (inactive).
Regarding `Cc1cnc(CNc2nc(-c3cccnc3)nc3ccccc23)cn1`, the max response, negative = inhibition is -20.5% (inactive).
Consider `CCOC(=O)c1ccccc1N1C(=O)C2Sc3[nH]c(=O)sc3C(/C=C/c3ccccc3)C2C1=O` (configuration not stated), for which the max response, negative = inhibition was -26.2% (inactive).
As to `CC1CCN(C(=S)c2cccc(O)c2)CC1`, the max response, negative = inhibition was -26.6% (inactive).
Turning to `CCCC[C@H]1C(=O)N(c2ccccc2)N(c2ccc(O)cc2)C1=O`, the Potency is 10 µM (active).
For `O=C(c1ccco1)N(Cc1cccs1)c1ccc(O)cc1`, the max response, negative = inhibition is -6.28% (inactive).
`O=C(Nc1ccc2nc(SCCOc3ccccc3Cl)sc2c1)c1ccco1`: the max response, negative = inhibition was 5.06% (inactive).
Turning to `O=C(CSc1nnc(-c2ccccc2F)o1)Nc1cccc(C(F)(F)F)c1`, the max response, negative = inhibition was -10.5% (inactive).
In the case of `CCC(=O)N1CCc2cc(Br)cc(S(=O)(=O)CCC(=O)NCc3ccccc3OC)c21`, the max response, negative = inhibition was -6.5% (inactive).
On the same count and under the same terms, the result for `CCOC(=O)c1c(NC(=O)Cc2coc3ccc(CC)cc23)sc2c1CCC2` reads 2.49% (inactive).
Still for that read-out and setting: then `CCNCCC(=O)N1c2ccccc2Sc2ccc(NC(=O)OCC)cc21`, with -7.06% (inactive).
Regarding `COc1ccc(CCNC(=O)c2ccc3c(c2)nc(C)n3-c2ccc(Br)cc2)cc1OC`, the max response, negative = inhibition is 12.9% (inactive).
On to `COC(=O)c1ccc(NC(=O)CSc2n[nH]c(-c3ccccc3)n2)cc1`, for which the max response, negative = inhibition is 9.27% (inactive).
As to `O=C(CC1N=C2c3ccccc3N=C(SCc3cccc(Cl)c3)N2C1=O)NCc1ccc2c(c1)OCO2` (configuration not stated), the max response, negative = inhibition is 13.3% (inactive).
`Cc1ccccc1NC(=O)Cn1cc(C(=O)C2CC2)c2ccccc21`: the max response, negative = inhibition was 8.49% (inactive).
Take `C=CCNC(=O)c1ccc2nc(-c3ccco3)c(-c3ccco3)nc2c1`: the max response, negative = inhibition was -28.3% (inactive).
Consider `COc1ccccc1NC(=O)/C=C/C(N)=O`, for which the max response, negative = inhibition is 1.2% (inactive).
With `CCOc1ccc(NC(=O)c2c(NC(=O)Cc3ccccc3)sc3c2CCC(C)C3)cc1` (configuration not stated), the Potency was 79.4 µM (active).
As to `CCOc1ccc(-c2cc3nc(C4CCN(C(=O)OC(C)(C)C)CC4)c(C(=O)Nc4ccc(C(=O)OC)cc4)cn3n2)cc1`, the max response, negative = inhibition is -12.8% (inactive).
Turning to `CC(C)(C)NC(=O)NC(=O)COC(=O)C1c2ccccc2Oc2ccccc21`, the max response, negative = inhibition is -16.6% (inactive).
On to `COc1ccc(C(=O)NC(C)CCc2ccccc2)c(OC)c1` (configuration not stated), for which the max response, negative = inhibition is -15.7% (inactive).
As for `CN(C)S(=O)(=O)N1CCC(Oc2cccc(C(=O)NCCCC3CCCC3)c2)CC1`, the Potency was 28.2 µM (active).
With `CCOC(=O)c1c(NC(=O)CSc2nccc(=O)[nH]2)sc(C)c1C`, the max response, negative = inhibition is -12.3% (inactive).
`N#CC1=C(N)Oc2[nH]c(=S)[nH]c(=O)c2C12C(=O)Nc1ccccc12` (configuration not stated): the Potency is 44.7 µM (active).
For the compound `O=C(NNC(=O)c1ccc2ccccc2c1)c1ccc(Cl)cc1`, the max response, negative = inhibition is 18.2% (inactive).
As for `Cc1c(Cl)cccc1NC(=O)c1noc2c1CCCC2`, the max response, negative = inhibition was -14.6% (inactive).
Turning to `COC(=O)c1ccc(Cn2c(SCC(=O)N(C)c3ccccc3)nc3ccccc32)cc1`, the max response, negative = inhibition was 14.3% (inactive).
For `CCCCCCCCCCCCCCCCO`, the max response, negative = inhibition was 0.1% (inactive) and 6.37% (inactive).
On the same count and under the same terms, then `CCOC(=O)c1c(NC(=O)CSc2nnc(CNc3ccc(C)cc3C)o2)sc(C)c1C`, with -11.8% (inactive); and `Cc1cccc(C)c1NC(=O)NC1=CCCN1C`, with 8.2% (inactive).
Take `COc1cc(C2CC(=O)N3CN(Cc4ccccc4)CSC3=C2C#N)ccc1OCc1ccccc1` (configuration not stated): the Potency is 22.4 µM (active).
For `CCOC(=O)C1C/C(=C\C(C)=O)c2cccc(C(F)(F)F)c2O1` (configuration not stated), the max response, negative = inhibition was -3.65% (inactive).
With `COc1ccc2ncc3c(-c4ccc(C)c(C)c4)nn(CC(=O)NC4CCCC4)c3c2c1`, the max response, negative = inhibition was 5.23% (inactive).
In the case of `O=C(Nc1c(C(=O)N2CCN(c3ccc(F)cc3)CC2)oc2ccccc12)c1ccco1`, the max response, negative = inhibition is -2.38% (inactive).
On to `Cc1ccc(-c2nn(CC(C)(C)C)c3ncnc(N)c23)cc1`, for which the max response, negative = inhibition was -0.691% (inactive).
In the case of `Oc1c(C=Nc2cccc3nsnc23)ccc2ccccc12`, the Potency was 79.4 µM (active).
